# Source: PubChem
# In the library only some 4.1% were active in any assay of this set; here they are far more common.
# HEK293 cAMP cs – raises cAMP in parental HEK293 cells, TSHR agonist counter-screen; parental HEK293 CNG cAMP sensor, membrane potential fluorescence; Potency, µM (top dose mostly 57.1 µM), inactives show at the top dose activation, actives largely listed as activators; 73,000 tested, 2.5% active; further: % of control where 0% means no effect; nearly all actives have a fitted effect of over 55% in size
#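 Parental HEK 293 cells stably expressing a cAMP-gated CNG channel were loaded with membrane potential dye containing 100 uM RO 20-1724 for 60 min. Compound added for 30 min; depolarization read as fluorescence intensity at 590 nm.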
# TSHR ag – TSH receptor (human) agonism; P16473; HEK293-CNG-TSHR cells (CNG channel as cAMP sensor), membrane potential dye, cAMP; Potency, µM (highest dose often 57.1 µM), inactives show top-dose activation, hits mostly activators; 73,000 tested, 0.48% active; AID 926; active means well fitted activation curve with a large enough effect in the main read-out, with a control signal flat, not every such curve was filed as active; inconclusive means small, poorly fitted or top-dose-only effect, or a change in a side signal; inactive means no such curve, though single readings can be large or run the other way; % of control where 0% means no effect;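 further: the control signal comes from parental cells without the receptor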
#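 HEK 293 cells stably expressing TSHR and a cAMP-gated CNG channel; parental CNG-only cells as counterscreen. Cells preloaded 60 min with membrane potential dye plus 100 uM RO 20-1724, then compound 30 min; fluorescence read at 590 nm.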
# USP2a inhib – USP2a (human) protease inhibition | Potency, µM (top dose mostly 38.3 µM), without a hit: top-dose activity change, negative = inhibition, actives largely listed as inhibitors | O75604 | 60,000 tested, 0.1% active | USP2a enzymatic assay, qHTS inhibition; further: nearly all actives have a fitted effect of over 60% in size
# Target sequence (O75604 whole entry, looked up): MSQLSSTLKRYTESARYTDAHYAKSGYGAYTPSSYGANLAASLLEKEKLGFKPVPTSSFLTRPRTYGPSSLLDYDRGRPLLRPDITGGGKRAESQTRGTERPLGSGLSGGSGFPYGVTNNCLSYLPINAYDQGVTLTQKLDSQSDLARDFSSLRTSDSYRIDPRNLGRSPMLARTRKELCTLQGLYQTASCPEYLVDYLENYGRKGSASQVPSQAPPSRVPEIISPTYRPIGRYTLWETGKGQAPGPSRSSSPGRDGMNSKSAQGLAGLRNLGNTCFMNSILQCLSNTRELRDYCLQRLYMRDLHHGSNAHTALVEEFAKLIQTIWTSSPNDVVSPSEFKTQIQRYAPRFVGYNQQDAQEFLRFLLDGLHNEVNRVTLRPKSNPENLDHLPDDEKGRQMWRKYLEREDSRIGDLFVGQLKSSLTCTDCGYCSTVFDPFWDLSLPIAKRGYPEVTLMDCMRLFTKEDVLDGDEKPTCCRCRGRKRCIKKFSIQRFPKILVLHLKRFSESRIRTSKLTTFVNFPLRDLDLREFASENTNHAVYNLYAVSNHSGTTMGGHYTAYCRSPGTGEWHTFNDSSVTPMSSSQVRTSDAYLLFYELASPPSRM
#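 USP2 core (20nM final) preincubated 30 min RT with compound, then Ub-PLA2 20nM and NBD C6-HPC 20uM final added; buffer 20mM Tris-HCl pH 8.0, 2mM CaCl2. Fluorescence Ex 460/Em 535 read at 0 and 2.5 h; normalized to NEM.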
# UbGFP stabilizer – proteasome inhibitors stabilizing ubiquitin-GFP reporter | Ubiquitin-GFP reporter cells, proteasome inhibition, GFP fluorescence; response scale: untreated = 0%, 10 µM MG-132 = 100% | Potency, µM (highest dose often 45.9 µM), without a hit: at the top dose activation (GFP accumulation), hits mostly activators | 67,000 tested, under 10 active; active means well fitted activation curve with a large enough effect, not every such curve was filed as active; inconclusive means small, poorly fitted or top-dose-only effect, or another doubt; inactive means no such curve, though single readings can be large or run the other way
#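 U2OS cells stably expressing ubiquitin(G76V)-GFP, seeded overnight in 0.5% FBS medium, were exposed to compounds (qHTS, 46 uM to 2.9 nM) for 4 hr at 37 °C. GFP-positive cells were counted by laser cytometry (488 ex/515 em), normalized between basal and 10 uM MG-132.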
# GBA activity – modulators of human glucocerebrosidase | P04062 | purified enzyme, resorufin glucoside fluorescence (screen aimed at inhibitors), 20 min | Potency, µM | 48,000 tested, 1.1% active | AID 360; in the data active means potency below about 15 µM; inconclusive means mostly about 16 µM to 33 µM;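 further: the screen sought inhibitors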
#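 Wild-type enzyme at 0.2 nM final in 50mM citric acid/KH2PO4, 10mM sodium taurocholate, 0.01% tween-20, pH 5.9, with resorufin beta-D-glucopyranoside at 30 uM final. Compounds titrated, 20 min at RT, red fluorescence read; AC50 from titration.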
# PK Bst – modulators of Bacillus stearothermophilus pyruvate kinase. purified pyruvate kinase, luminescence ATP production; ribose 5-phosphate activator present at AC10. Potency, µM. 51,000 tested, 1.2% active. AID 361; in the data active means potency below about 11 µM; inconclusive means mostly about 12 µM to 25 µM;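 the screen sought inhibitors and activators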;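 further: scaled between full activation by ribose 5 phosphate and full inhibition by luteolin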
# * marks the source's active call; other numbers are inactive results; ? = inconclusive; . = no result shown; ! = not confirmed by another sample; [ ] = dose if it differs, or a comment. Unless noted, the call rests on the fitted dose curve; in most records, active means well fitted curve in the direction sought with a large enough effect; inconclusive means small, poorly fitted or top-dose-only effect, or another doubt; inactive means no such curve, though single readings can be large; an effect the other way counts as inactive or inconclusive. Potency means the concentration at half of the fitted maximal effect.
SMILES,HEK293 cAMP cs,TSHR ag,USP2a inhib,UbGFP stabilizer,GBA activity,PK Bst
Cc1cc(NC(=O)c2cc(-c3cccs3)nc3ccccc23)no1,15.8µM*,?,.,-5.7%,.,.
COc1ccc2[nH]c3nc(SC(C)C)nnc3c2c1,8.9%,7.3%,.,-2.1%,>76.9,4.49*
CCC(c1nnnn1Cc1ccc2c(c1)OCO2)N1CCN(c2ccccc2)CC1 (centres undefined),15.8µM*,?,.,-0.2%,>76.9,>57
Cc1nc2c(ccc3nc(NC(=O)c4ccc5c(c4)OCCO5)sc32)s1,?,?,17.6%,-7.7%,7.38*,0.291*
N=C(N)SCc1cccc(-c2nc3ccccc3c(=O)o2)c1,6.8%[11.4 µM],5.1%[11.4 µM],.,-7.9%[9.17 µM],.,.
CCCCCCN1CC(O)=C(c2nc3ccccc3[nH]2)C1=N,-5.5%,-1.6%,-4.3%,0.9%,11*,>57
Cc1ccc2c(Cl)cc(Cl)c(O)c2n1,.,.,-9.2%,.,.,.
O=C(O)c1cc(-c2ccccc2)c(N2CCOCC2)s1,11.9%,12.0%,-7.3%,10.0%,>76.9,>57
Cc1cc(C)nc(NC(=NCCc2c[nH]c3ccccc23)NC(=O)c2ccco2)n1,21.1%,5.01µM*,38.8%,-4.3%,.,>57
COc1ncc2nc(-c3ccc(F)cc3)c(=O)n(C[C@H]3CCCO3)c2n1,?,?,4.0%,-5.9%,.,.
CCOc1nc(-c2ccc(OC)cc2)ccc1-c1noc(-c2ccncc2)n1,-2.8%,-0.9%,3.1%,1.7%,>76.9,>57
COC(=O)c1c(NC(=O)CN2CCN(Cc3ccc4c(c3)OCO4)CC2)sc(C)c1C,1.58µM*,?,33.5%,-2.5%,.,>57
O=C(Nc1ccc(N2CCN(C(=O)c3ccccc3)CC2)c(Cl)c1)c1ccc(Br)o1,.,.,.,.,.,>25.6
O=C(c1cnccn1)N1CCC2(CCCN(c3ccncc3)C2)CC1,22.2%,1.1%,-9.9%,2.2%,.,.
N#Cc1nc(COc2ccc(Br)cc2)oc1NCCCn1ccnc1,17.6%,.,12.5%,0.1%,14.4*,>57
CCc1nnc(NC(=O)CSc2nnc(Cc3ccccc3)o2)s1,-7.7%,10.2%[11.4 µM],-2.3%,-3.2%,?,>57
Cc1ccc(CCNC(=O)c2coc3nc4ccccc4nc23)cc1,20µM*,?,21.6%,-2.6%,?,>57
Cc1ccc(C(=O)/C=C/Nc2ccccn2)cc1,.,.,.,.,.,0.747*
Cc1cc(NC(=O)c2ccc(Cl)cc2)no1,?,?,-5.5%,0.1%,>76.9,.
CCCOn1nnnc1-c1ccccc1,0.4%,2.1%,2.6%,0.4%,>76.9,>57
CCCCOCCCNC(=O)Cc1cccs1,1.58µM*,?,11.8%[7.66 µM],-7.4%[9.17 µM],.,.
Cc1nc2ccccc2n1-c1ccccc1,12.8%,8.7%,4.8%,4.3%,.,.
Cc1cnc(CNc2ncncc2-c2ccc(N(C)C)cc2)cn1,-10.8%,9.7%,3.1%,-6.6%,.,.
Cc1cccc(C(C)C)c1-n1nnnc1-c1ccccc1,20µM*,?,-3.3%,4.7%,.,.
Nc1nc(N2CCCCC2)nc2ccccc12,9.5%,9.7%,9.8%,-1.9%,.,8.46*
SMILES,HEK293 cAMP cs,TSHR ag,USP2a inhib,UbGFP stabilizer,GBA activity,PK Bst
O=C(Nc1cccnc1)c1cc(-c2cccs2)on1,-0.7%,-2.7%,-3.9%,2.5%,>76.9,>57
Cc1ccc2nc3sc(C(=O)N4CCOCC4)c(N)c3cc2c1,6.2%,-2.6%,54.4%,-2.2%,>76.9,1.84*
COc1ccc(CN(C)CCc2ccccn2)cc1OC,4.0%,5.5%,-6.4%,1.6%,>76.9,>57
CNc1ncnc2ccc(-c3ccccc3OC)cc12,15.9%,6.9%,-9.7%,0.9%,.,.
CCOc1ccc(NC(=O)Cn2nnc(-c3ccccc3NC(=O)CC)n2)cc1,-5.5%,-1.8%,1.3%,-5.5%,>76.9,>57
CSc1nnc2c3cc(C)ccc3n(Cc3ccccc3)c2n1,15.8µM*,?,-8.1%,-2.6%,>76.9,>57
Cc1noc(C)c1C(=O)N1CCC2(CC1)CCN(c1ccncc1)CC2,?,?,-20.8%,-8.5%,.,.
COc1c(O)cc2oc3cc(O)c(CC=C(C)C)c(O)c3c(=O)c2c1CC=C(C)C,-10.7%,0.2%,10µM*!,3.9%,.,.
O=C(C1CCC(CNS(=O)(=O)c2cccc3cccnc23)CC1)N1CCCC1 (centres undefined),25.1µM*,?,.,15.6%,.,.
COC(=O)NC(CC(C)=O)c1cccc(C(F)(F)F)c1 (centres undefined),0.0%[11.4 µM],2.9%[11.4 µM],.,.,.,.
COC(=O)[C@H](Cc1ccccc1)NC(=O)[C@]1(C)C[C@H]1[C@H](NC(=O)OCc1ccccc1)c1ccccc1,5.01µM*,?,.,.,.,.
CC1CCc2nc(NC(=O)c3ccco3)sc2C1 (centres undefined),-1.0%,-3.2%,12.0%,0.0%,>76.9,1.21*
Cn1c(Nn2cnnc2)nc2ccccc21,3.16µM*,?,-2.8%,2.6%,>76.9,>57
CC(C)=CCC1=C(O)c2ccccc2C(=O)C1=O,.,.,-14.2%,.,.,.
CCc1nnc(NC(=O)CSc2nnc(CNc3ccc(Cl)cc3)o2)s1,7.7%,-0.3%,4.1%,1.7%,15.3*,>57
c1ccc(CNc2cc(-c3cccnc3)ncn2)cc1,23.8%,-1.9%,9.5%,6.6%,.,.
COc1ccc(Oc2ncc3nc(-c4cccs4)c(=O)n(C)c3n2)cc1,?,?,99.6%,9.3%,.,.
CC(C)=CCc1c(O)cc2oc(C)cc(=O)c2c1O,.,.,2.0%,.,.,.
COc1ccc(OC)c(C2CC(=O)N3CN(c4ccccc4)CSC3=C2C#N)c1 (centres undefined),8.9%,-13.0%,.,6.2%,.,.
COC(=O)c1[nH]c2ccc(C)cc2c1NC(=O)CN1CCCc2ccccc21,28.2%,0.7%,21.9%,6.7%,>76.9,9.14*
COc1cc(-c2ccc(N=Nc3ccc4c(S(=O)(=O)O)cc(S(=O)(=O)O)c(N)c4c3O)c(OC)c2)ccc1N=Nc1ccc2c(S(=O)(=O)O)cc(S(=O)(=O)O)c(N)c2c1O,-16.4%,-20.9%,77.0%[17.1 µM],-5.2%,.,.
Brc1ccc2[nH]c3nc(SCCN4CCOCC4)nnc3c2c1,-6.6%,-1.9%[11.4 µM],-21.9%,5.6%,9.59*,>57
O=C(NCC1CCCO1)c1sc(=S)n2c1[nH]c(=O)c1ccc(C(=O)N3CCCCC3)cc12 (centres undefined),-5.3%,10.8%,2µM*,-3.9%,>76.9,>11.4
CN(C)Cc1ccccc1-c1nc(N(C)Cc2ccco2)c2ccccc2n1,12.6µM*,?,2.4%,6.8%,.,.
CCCCC#Cc1nc(N)c2ncn([C@@H]3O[C@@H](C(=O)NCC)[C@H](O)[C@@H]3O)c2n1,2µM*,?,10.8%,-3.2%,.,.
